# Measurements published in PubChem BioAssay AID488890 (Southern Research Specialized Biocontainment Screening …, 2010).
# Out of some 320,000 compounds screened, about 1,300 (0.41%) were called active. Another 3% or so got no clear call; they are omitted. How the calls were made is not given here. Not all results are given here. Potency and affinity values are given separately.
# Assay: growth inhibition of non-replicating M. tuberculosis (AID 488890);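 further: plate controls were DMSO cells for no effect and high antibiotic wells for full effect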
# Conditions: Mycobacterium tuberculosis non-replicating, at 25 µM, stronger effect = higher value
row,SMILES,inhibition [%]
1,Cc1ccc(C)c(OCCCNCc2ccccc2)c1,32.5
2,Brc1ccccc1OCCNCc1ccccc1,32.1
3,O=C(Nc1ccc2c(c1)OCO2)c1cccs1,21.2
4,CCc1sc(C(=O)Nc2ccc3c(c2)OCO3)cc1C,61.2
5,O=C(N/N=C/c1c(Nc2cccc(C(F)(F)F)c2)nc2ccccn2c1=O)c1ccccc1[N+](=O)[O-],-6.01
6,CN(C)c1ccccc1C(=O)c1ccccc1N(C)C,9.64
7,O=[N+]([O-])c1ccccc1Oc1cnc2ccccc2n1,46.2
8,Oc1ccc(Cl)cc1C1=NNC(c2cc(Br)cc3c2OCOC3)C1 (stereo unspecified),61.3
9,Oc1ccccc1C1CC(c2cccs2)=NC(c2ccc(Cl)cc2)N1 (stereo unspecified),73.4
10,COC(=O)C1=C(C(=O)OC)[C@@H]2N(Cc3ccccc3)c3ccccc3[C@@]23C[C@@H](C(=O)OC)N(C(=O)c2cccs2)C3=N1,21.8
11,CC1CCc2c(C(=O)NCCCN3CCOCC3)csc2C1 (stereo unspecified),-0.86
12,COc1cc(NS(=O)(=O)c2csc(C(N)=O)c2)cc(OC)c1,2.46
13,COc1ccc(C)c2sc(N(CCN(C)C)C(=O)c3ccc4ccccc4c3)nc12,28.4
14,Cc1cc(NC(=O)COC(=O)COc2ccc3c(c2)CCC3)no1,10.3
15,CCOc1ccc(NC(=O)COc2ccc3c(c2)CCC3)cc1OC,66.5
16,Cc1cccnc1NC(=O)COc1ccc2c(c1)CCC2,70.6
17,Cc1ccc(CNC(=O)COc2ccc3c(c2)CCC3)cc1,55.2
18,CC(=O)Nc1ccc(NC(=O)COc2ccc3c(c2)CCC3)cc1,79.7
19,Cc1ccc(NC(=O)COc2ccc3oc4c(c3c2)CCCC4)nc1,57.5
20,CC(C)C[C@@H](CSc1ccccc1)N1CCN(CCc2ccccc2)CCC1=O,31
21,Fc1cccc(Cl)c1/C=C/c1cnc2ccccc2n1,13.9
22,COc1ccc(-c2noc(CN(C)CCC3CCCCO3)n2)cc1 (stereo unspecified),17.2
23,COC(=O)C1=CN(c2ccc(OC)cc2)C=C(C(=O)OC)C1c1cccc(F)c1,26.1
24,COc1ccc(N2C(=O)CSC2c2cccc(F)c2)cc1 (stereo unspecified),1.65

row,SMILES,inhibition [%]
1,COc1ccccc1N(CC(=O)NCC1CCCO1)C(=O)CCC(=O)Nc1nccs1 (stereo unspecified),1.91
2,Cc1nc2ccccc2c(=O)n1-c1cc(F)ccc1F,10.4
3,Nc1ccccc1C(=O)c1ccccc1,-8.33
4,Nc1ccccc1C#Cc1ccccc1,44.7
5,COc1ccc(C(=O)Cn2c(NCCO)nc3ccccc32)cc1,-8.13
6,CCCCNC(=O)CCn1nc(-c2ccc(C)cc2)c2ccccc2c1=O,1.93
7,Cc1cc(C(=O)N/N=C/c2ccc3ccccc3c2)n[nH]1,-9.05
8,Cc1cccc(Cn2ccc(NC(=O)c3cccnc3)n2)c1,31.2
9,CCOC(=O)Cn1ccc(NC(=O)c2ccc3c(c2)OCO3)n1,-2.16
10,CC1CCCC(C)N1C(=O)COC(=O)c1c[nH]c2ccccc12 (stereo unspecified),15.5
11,O=C(NCCO)c1cc2cc(Cl)cc(Cl)c2oc1=O,18
12,COCCNC(=O)c1cc2cc(Br)cc(OC)c2oc1=O,56
13,COc1ccccc1/C=C/C(=O)OCCN1C(=O)c2ccccc2C1=O,2.64
14,NC(=O)C1CCN(C(=O)NC2CC(=O)N(c3ccc4c(c3)OCCO4)C2)CC1 (stereo unspecified),-13.4
15,CC(NC(=O)c1ccco1)C(=O)OCC(=O)c1ccc(Cl)s1 (stereo unspecified),13.9
16,C/C(=N\NC(=O)c1ccco1)c1ccc(C(=O)O)s1,-5.86
17,CCC/C(=N/NC(=O)c1csc(C)c1C)c1ccc(Cl)s1,0.55
18,C/C(=N\NC(=O)c1ccc(C(=O)N/N=C(\C)c2ccco2)o1)c1ccco1,19.3
19,O=C(COC(=O)c1ccc(Cl)nc1)NNC(=O)c1ccc(Br)cc1,6.9
20,Cc1ccc(CS(=O)(=O)c2ccc(C(=O)N3CCN(c4ccccn4)CC3)cc2[N+](=O)[O-])cc1,-16.8
21,Cc1ccc(C(=O)OC(C)C(=O)NC2CCCCC2C)s1 (stereo unspecified),-2.95
22,CC(OC(=O)c1cccs1)C(=O)NC1CCCCC1C (stereo unspecified),-13.9
23,COc1ccc(C(CNC(=O)C(Cc2ccccc2)NC(N)=O)N(C)C)cc1 (stereo unspecified),3.12
24,CCNC(=S)NNC(=O)c1ccncc1,65.4

row,SMILES,inhibition [%]
1,CC(C)(C)C(=O)NC(=S)NNC(=O)c1ccncc1,71.7
2,N/C(Cn1cncn1)=N\NC(=O)C(=O)Nc1ccccc1,18
3,Nc1ccc(Oc2ccc(Br)cc2)cc1,60.5
4,Nc1ccc(Br)cc1Br,-19.9
5,O=[N+]([O-])c1ccc(O)c(/C=N/n2c(CO)nc3ccccc32)c1,-11.8
6,Cc1cc2ncn(/N=C/c3cccnc3)c2cc1C,55
7,Cc1cc2ncn(/N=C/c3ccc4c(c3)OCO4)c2cc1C,64.7
8,OCc1nc2ccccc2n1/N=C/c1cccs1,-12
9,Cc1ccc(/C=N/n2c(C)nc3ccccc3c2=O)s1,18.6
10,Nc1nc2ccccc2n1/N=C/c1ccc([N+](=O)[O-])s1,74.1
11,COc1ccc(C(=O)Nc2ccccc2)cc1S(=O)(=O)NCc1ccco1,-9.46
12,Cc1ccc(S(=O)(=O)N2CCCC(C(=O)NNCC(=O)Nc3cc(F)ccc3F)C2)cc1 (stereo unspecified),11.7
13,O=C(Nc1nnc(SCc2ccccc2F)s1)C1=COCCO1,45.5
14,CNC(=O)COC(=O)c1ccc([N+](=O)[O-])cc1Cl,11.7
15,CCc1cc2ccc(C)cc2nc1SCC(=O)c1ccc(NC(C)=O)cc1,12
16,Cc1ccc(NCC(=O)c2ccc(C)cc2)cc1,72.5
17,Cc1ccc(C(=O)CNc2ccc(Cl)cc2)cc1,74.1
18,CC(C)Oc1ccc(NC(N)=O)cc1,-4.08
19,CC(C)Oc1ccc(NC(=O)CCC(=O)O)cc1,-9.1
20,Cc1ccc(-c2nnn(CC(=O)N(c3ccccc3)C(C(=O)NCC3CCCO3)c3cccs3)n2)o1 (stereo unspecified),-3.42
21,O=C(O)C1C2C=CC(C2)C1C(=O)Nc1nccs1 (stereo unspecified),-3.04
22,COc1ccc2c(=O)c(-c3ccccc3C)c(C)oc2c1,50.8
23,Cc1ccc(N2C(=O)C3C4C=CC(CNC(=S)Nc5ccc(F)cc5)(O4)C3C2=O)cc1 (stereo unspecified),54.3
24,COc1ccc(Cl)cc1S(=O)(=O)n1c([N+](=O)[O-])cnc1C,-6.01

row,SMILES,inhibition [%]
1,O=C(Cc1ccc([N+](=O)[O-])cc1)Nc1ccc(Br)cn1,-0.37
2,Cc1ccc(NC(=O)Cc2ccc(Cl)cc2)nc1,27.8
3,Cc1ccc(OCC(=O)NC(=S)Nc2cccc(C)n2)cc1,7.91
4,O=C(COC(=O)CCOc1ccccc1)Nc1ccc(Cl)cn1,79.6
5,COc1ccc(OCC(=O)Nc2cccc(NC(=O)COc3ccc(OC)cc3)n2)cc1,-11.7
6,Cc1ccc(OCC(=O)Nc2ccc([N+](=O)[O-])cn2)cc1C,-14.3
7,O=C(COC(=O)COc1ccccc1)Nc1ccc(Cl)cn1,22.1
8,O=C(Cc1ccc(Cl)cc1)Nc1ccc(Cl)cn1,78.1
9,COc1ccc(-c2nnc(NC(=O)c3cc(C)on3)s2)cc1,71.9
10,O=C(OCc1cc(Cl)cc2c1OCOC2)c1cccnc1Cl,14.6
11,CC(C)CCNc1nc(N)c([N+](=O)[O-])c(NCCO)n1,-5.48
12,CCOc1cc(C2C(C(=O)c3ccco3)=C(O)C(=O)N2CCc2ccccc2)ccc1O (stereo unspecified),29.2
13,COc1ccc(C2=NOC(Cn3nc(-c4ccccc4)cc3C(=O)NCc3cccc(Br)c3)C2)cc1 (stereo unspecified),-12.8
14,Cn1c(N2CCCCC2)cc(=O)n(C)c1=O,-10.1
15,CCOC(=O)C1CCCN(C2CC(=O)N(c3ccccc3)C2=O)C1 (stereo unspecified),30.8
16,COC(=O)[C@@H]1C[C@@H]2CC[C@@H](O)C[C@@H]2N1Cc1ccccc1OS(=O)(=O)c1ccc(C)cc1,26.6
17,Cc1cccc(-c2noc(CCCC(=O)NCC3CCCO3)n2)c1 (stereo unspecified),16.8
18,O=C(c1cccc(S(=O)(=O)NCc2ccccc2)c1)N1CCN(c2ccccc2)CC1,17.1
19,Cc1ccn2c(=O)nc(SCC(=O)Nc3ccc4c(c3)OCO4)nc2c1,25.1
20,O=C(COC(=O)c1ccc([N+](=O)[O-])cc1)Nc1ccc(Cl)cn1,34.3
21,O=C(COc1ccccc1Cl)Nc1ccc(Cl)cn1,29.8
22,Cc1ccc(C(=O)OCC(=O)Nc2ccc(Cl)cn2)s1,35.7
23,O=C(COc1ccc(Cl)cc1Cl)Nc1ccc(Cl)cn1,61
24,c1ccc(-c2nnc(OCC3CCCO3)c3ccccc23)cc1 (stereo unspecified),4.74

row,SMILES,inhibition [%]
1,CCOc1ccc(C(=O)N/N=C/c2ccc(SC)cc2)cc1,7.39
2,COc1ccc(Br)cc1S(=O)(=O)N1CCN=C1c1ccccc1,9.49
3,CCOC(=O)c1c[nH]c2c(C)ccc(Cl)c2c1=O,5.99
4,Cc1cccc(N=N/C(=C\O)C(=O)c2cccs2)c1,23.2
5,O=C(/C(=C/O)N=Nc1ccccc1)c1cccs1,29.9
6,CC1CCN(C(=O)CCCNC(=O)Cn2cnc3sc4c(c3c2=O)CCCC4)CC1,-3.59
7,Cc1onc(-c2c(F)cccc2Cl)c1C(=O)NCCc1ccncc1,-2.23
8,O=C(NCc1cccc2[nH]ccc12)C1CCC(=O)N(CCc2ccc(Cl)cc2)C1 (stereo unspecified),14.7
9,CN1C[C@@H]2C[C@@H](C3=Cc4cc(Cl)ccc4OC3)N3CCC[C@@]23C1=O,8.63
10,CN(CC(=O)Nc1ccccc1N1CCOCC1)CC(=O)Nc1ccc(F)c(F)c1F,7.73
11,CCCC(=O)NC(Nc1ccc(S(=O)(=O)Nc2cc(C)on2)cc1)(C(F)(F)F)C(F)(F)F,69.8
12,CC(/C=C/c1ccccc1F)=N\NC(=O)C(C)C,13.2
13,CC(/C=C/c1ccc2c(c1)OCO2)=N\NC(=O)C(O)c1ccccc1 (stereo unspecified),-1.85
14,O=C(N/N=C/c1ccc2c(c1)OCO2)C1COc2ccccc2O1 (stereo unspecified),69.6
15,CC(/C=C/C=C/c1ccccc1)=N/NC(=O)c1ccc2c(c1)OCCO2,11.1
16,CC(/C=C/c1ccccc1)=N/NC(=O)CNC(=O)c1ccc2c(c1)OCO2,-0.44
17,C/C(=N/NC(=O)c1ccccc1)C(=O)O,21.7
18,O=C(COc1cc(F)ccc1[N+](=O)[O-])Nc1cccc(S(=O)(=O)NC2=NCCC2)c1,-15.8
19,C=CCSc1nccc(=O)[nH]1,17.7
20,COc1ccc(CCNC(=O)NC(C(F)(F)F)C(F)(F)F)cc1OC,-0.6
